# Source: PubChem BioAssay (NCI)
# “And” between values parts separate entries of the source, which are not always exact repeats. Equal values may be shown once. Compounds without any hit were thinned out: in the full panel of roughly 83,000, 20% have a hit.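 48-hour exposure, single concentration, 96-well plates; percent growth endpoint where 0 means no net growth. Active: below 10.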 The source made the active and inactive calls.
# What was measured:
# Assay in all cases: NCI-60 one-dose screen, 48 h (100 = growth as untreated, 0 = no growth, -100 = all killed)
# Details in all cases: 10 µM unless noted
# T-47D breast = test system: T-47D breast
# BT-549 breast = test system: BT-549 breast
# MDA-MB-435 melanoma = test system: MDA-MB-435 melanoma
# SW-620 colon = test system: SW-620 colon
# MCF7 breast = test system: MCF7 breast
# HCT-116 colon = test system: HCT-116 colon
# HCC-2998 colon = test system: HCC-2998 colon
# KM12 colon = test system: KM12 colon
SMILES,growth (T-47D breast),growth (BT-549 breast),growth (MDA-MB-435 melanoma),growth (SW-620 colon),growth (MCF7 breast),growth (HCT-116 colon),growth (HCC-2998 colon),growth (KM12 colon)
O=C1c2ccccc2C(=O)c2c(NCCNCCO)ccc(NCCNCCO)c21,-3.06% (active) and 10.5% (inactive) and 31.6% (inactive),6.06% (active) and 86.7% (inactive) and 62.6% (inactive),22.6% (inactive) and 43.5% (inactive) and 20.8% (inactive),12.2% (inactive) and 27.3% (inactive) and 22.2% (inactive),-1.56% (active) and 6.38% (active) and 2.38% (active),-21.4% (active) and 22.7% (inactive) and 17.7% (inactive),36.6% (inactive) and 41.1% (inactive),8.81% (active) and 41.7% (inactive) and 40.2% (inactive)
Nc1nc2ncc(CNc3ccc(C(=O)N[C@@H](CCc4nn[nH]n4)C(=O)O)cc3)nc2c(=O)[nH]1,103% (inactive) and 95.9% (inactive),88.7% (inactive) and 107% (inactive),101% (inactive) and 110% (inactive),98.5% (inactive) and 104% (inactive),94.2% (inactive) and 93.7% (inactive),94.1% (inactive) and 98.9% (inactive),99.2% (inactive) and 104% (inactive),94.5% (inactive) and 103% (inactive)
Cc1ncsc1CCO,93.5% (inactive) and 94.4% (inactive),101% (inactive) and 100% (inactive),106% (inactive) and 104% (inactive),108% (inactive) and 101% (inactive),109% (inactive) and 96% (inactive),112% (inactive) and 102% (inactive),101% (inactive) and 109% (inactive),110% (inactive) and 98.1% (inactive)
CC12CCC(CC1)C(C)(C)O2,97.9% (inactive),98.9% (inactive),100% (inactive),104% (inactive),98.7% (inactive),112% (inactive),107% (inactive),109% (inactive)
COc1ccc2nc(Cl)cc(C)c2c1,98.5% (inactive) and 128% (inactive),130% (inactive) and 92% (inactive),93.6% (inactive) and 96.1% (inactive),102% (inactive) and 122% (inactive),92.1% (inactive) and 111% (inactive),107% (inactive) and 89.6% (inactive),108% (inactive) and 96.1% (inactive),99.3% (inactive) and 124% (inactive)
COC(=O)[C@H]1CCCN1C(=O)C1CCCN1C(=O)[C@@H](Cc1ccccc1)NC(=S)Nc1cc(C(F)(F)F)cc(C(F)(F)F)c1 (some centres undefined),105% (inactive) and 69.1% (inactive),112% (inactive) and 96.8% (inactive),100% (inactive) and 89.7% (inactive),104% (inactive) and 89% (inactive),99.2% (inactive) and 86.3% (inactive),112% (inactive) and 65.5% (inactive),108% (inactive) and 112% (inactive),111% (inactive) and 96.5% (inactive)
CC1=C(/C=C/C(C)=C/C=C/C(C)=C/C(=O)Nc2ccc(O)cc2)C(C)(C)CCC1,5.78% (active),21.9% (inactive),31.7% (inactive),67.2% (inactive),8.82% (active),55.3% (inactive),51% (inactive),34.2% (inactive)
Cn1cnc([N+](=O)[O-])c1Sc1ncnc2nc[nH]c12,65.4% (inactive) and 79.7% (inactive),70.7% (inactive),33.7% (inactive) and 35.7% (inactive),93.8% (inactive) and 94.7% (inactive),36.2% (inactive) and 33.2% (inactive),50% (inactive) and 60.1% (inactive),64.4% (inactive) and 55% (inactive),51.2% (inactive) and 65.2% (inactive)
COC(=O)/C=C/c1cc(O)c2c(c1)C(C(=O)OC)C(c1ccc(O)c(O)c1)O2 (centres undefined),84.7% (inactive) and 84.1% (inactive),-2.3% (active) and -1.89% (active),-37.6% (active) and -26% (active),19.4% (inactive) and 29.6% (inactive),15.1% (inactive) and 13.7% (inactive),8.03% (active) and 7.89% (active),27.8% (inactive) and 29.9% (inactive),11.9% (inactive) and 11.7% (inactive)
COc1ccccc1C(C)=O,106% (inactive) and 96.2% (inactive),109% (inactive) and 100% (inactive),104% (inactive) and 112% (inactive),95.4% (inactive) and 105% (inactive),103% (inactive) and 96.6% (inactive),107% (inactive) and 102% (inactive),111% (inactive) and 107% (inactive),102% (inactive) and 111% (inactive)
Cc1ccc(S(=O)(=O)NCN2C(=O)c3ccccc3C2=O)cc1,110% (inactive),101% (inactive),111% (inactive),108% (inactive),95.2% (inactive),98.5% (inactive),99.4% (inactive),110% (inactive)
Cc1n[nH]c(=O)n(/N=C\c2c[nH]c3ccccc23)c1=O,102% (inactive),117% (inactive),107% (inactive),106% (inactive),91.1% (inactive),113% (inactive),108% (inactive),105% (inactive)
O=C(O)CSCc1nc2ccccc2[nH]1,104% (inactive),108% (inactive),115% (inactive),103% (inactive),96.4% (inactive),107% (inactive),103% (inactive),111% (inactive)
Oc1c(CN2CCCCC2)ccc2cccnc12,38.8% (inactive) and 36.4% (inactive),94.7% (inactive) and 63.4% (inactive),63.9% (inactive),44% (inactive) and 44.7% (inactive),38.9% (inactive),10.1% (inactive) and 15.2% (inactive),96.5% (inactive) and 59.7% (inactive),44.5% (inactive) and 32.6% (inactive)
CNC(=O)c1cccc(-c2ccc3c(N4CCOC[C@@H]4C)nc(N4CCOC[C@@H]4C)nc3n2)c1,-24.4% (active) and -34.1% (active),-7.8% (active) and -13.9% (active),2.05% (active) and -13.4% (active),11.4% (inactive) and 5.84% (active),5.66% (active) and 4.27% (active),27.7% (inactive) and 15.4% (inactive),18.6% (inactive) and 4% (active),11.7% (inactive) and 13.2% (inactive)
COc1cc(NS(C)(=O)=O)ccc1Nc1c2ccccc2nc2c(C)cccc12,2.65% (active) and 4.75% (active),3.76% (active) and 4.61% (active),37.1% (inactive) and 45.7% (inactive),6.14% (active) and 16.4% (inactive),14.1% (inactive) and 14% (inactive),0.292% (active) and 8.67% (active),-60.5% (active) and -6.07% (active),-32.8% (active) and 7.97% (active)
OCCN1CCN(CCO)CC1,89.8% (inactive) and 86% (inactive) and 118% (inactive),110% (inactive) and 89.5% (inactive) and 102% (inactive),113% (inactive) and 99.8% (inactive) and 115% (inactive),99.5% (inactive) and 103% (inactive),95.5% (inactive) and 95.1% (inactive) and 107% (inactive),104% (inactive) and 87.9% (inactive) and 98.8% (inactive),102% (inactive) and 95.7% (inactive) and 107% (inactive),108% (inactive) and 96.8% (inactive) and 109% (inactive)
O=[N+]([O-])c1ccc(-n2[nH]nnc2=S)cc1,103% (inactive),104% (inactive),106% (inactive),103% (inactive),95% (inactive),101% (inactive),101% (inactive),108% (inactive)
